Results published in PubChem BioAssay (NCI).
Several values for one entry are separate records, joined by “and”; a condition that tells them apart may be missing. Identical values can stand only once. About 83,000 compounds went through this panel and 20% of them were active in at least one assay; those are over-represented in the sample as a whole.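 Results are percent growth after 48 hours of single-concentration exposure. 100 means growth as in untreated cells, lower positive values show inhibition; negative values down to -100 show cell death.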 Activity calls are given as the source filed them. How the source made its calls: active means growth percent below 10; inactive means the rest.

What was measured:
Experiment in all cases: NCI-60 one-dose screen, 48 h (100 = growth as untreated, 0 = no growth, -100 = all killed)
T-47D breast = conditions: 10 µM unless noted
BT-549 breast = conditions: 10 µM unless noted
MDA-MB-435 melanoma = conditions: 10 µM unless noted
SW-620 colon = conditions: 10 µM unless noted
MCF7 breast = system: MCF7 breast
HCT-116 colon = conditions: 10 µM unless noted
HCC-2998 colon = conditions: 10 µM unless noted
KM12 colon = conditions: 10 µM unless noted

Structure (SMILES) | growth (T-47D breast) | growth (BT-549 breast) | growth (MDA-MB-435 melanoma) | growth (SW-620 colon) | growth (MCF7 breast; 10 µM) | growth (HCT-116 colon) | growth (HCC-2998 colon) | growth (KM12 colon) | growth (MCF7 breast; 20 µM)
S=C(N/N=C/c1ccccn1)Nc1ccccn1 | 31% (inactive) | 38.1% (inactive) | 47.4% (inactive) | 32.8% (inactive) | 14.3% (inactive) | 1.18% (active) | 25.2% (inactive) | 29.7% (inactive) | –
Cc1ccnc2c1ccc1c(C)ccnc12 | 6.3% (active) | 23.2% (inactive) | 32% (inactive) | 30.2% (inactive) | 13.9% (inactive) | 13.7% (inactive) | 51.3% (inactive) | 24.2% (inactive) | –
O[C@H]1[C@H]2c3cc4c(cc3CN3CCC(=C[C@@H]1O)[C@H]23)OCO4 | 34.5% (inactive) | 71.2% (inactive) | 32.5% (inactive) | 30.4% (inactive) | 11.7% (inactive) | 13.5% (inactive) | 18.9% (inactive) | 21.2% (inactive) | –
N[C@H](C(=O)O)[C@@H]1CC(Cl)=NO1 | 37.4% [20 µM] (inactive) | 27.3% [20 µM] (inactive) | 29.6% [20 µM] (inactive) | 10.2% [20 µM] (inactive) | – | 14.1% [20 µM] (inactive) | 34.7% [20 µM] (inactive) | 18.2% [20 µM] (inactive) | 12.3% (inactive)
NC(=S)N/N=C/c1ccc(Cl)s1 | 89.8% (inactive) | 112% (inactive) | 104% (inactive) | 105% (inactive) | 104% (inactive) | 93.4% (inactive) | 111% (inactive) | 101% (inactive) | –
CCOC(=O)/C(=C\c1ccc(-c2ccccc2)cc1)C(C)=O | 105% (inactive) | 98.8% (inactive) | 98.9% (inactive) | 101% (inactive) | 93.3% (inactive) | 103% (inactive) | 95.2% (inactive) | 104% (inactive) | –
O=C(CC1(O)C(=O)Nc2c(Cl)ccc(Cl)c21)c1ccc(Cl)cc1Cl (centres undefined) | 75.5% (inactive) | 90.2% (inactive) | 91.6% (inactive) | 105% (inactive) | 91.6% (inactive) | 89.9% (inactive) | 110% (inactive) | 102% (inactive) | –
Cc1ccnc(NC(c2ccccc2)c2ccc3cccnc3c2O)c1 (centres undefined) | 54.7% (inactive) | 57.1% (inactive) | 30.5% (inactive) | 48.9% (inactive) | 22.4% (inactive) | 31.8% (inactive) | 27.3% (inactive) | 32.8% (inactive) | –
O=C(Oc1cccc2cccnc12)c1ccccc1 | 38.6% (inactive) and 95.2% (inactive) | 101% (inactive) and 107% (inactive) | 88% (inactive) | 49.7% (inactive) and 104% (inactive) | 55.1% (inactive) and 102% (inactive) | 32.8% (inactive) and 102% (inactive) | 108% (inactive) and 104% (inactive) | 101% (inactive) and 104% (inactive) | –
CN1c2ccccc2C(C)(C)C12C=Cc1cc(O)ccc1O2 (centres undefined) | 40.2% (inactive) | 33.2% (inactive) | -66.4% (active) | 46.9% (inactive) | 5.47% (active) | 67.9% (inactive) | 83.2% (inactive) | 18.7% (inactive) | –
Nc1nc(N)c2nc(CNc3ccc(C(=O)NC(CCC(=O)O)C(=O)O)cc3)cnc2n1 (centres undefined) | 58% (inactive) and 55.5% (inactive) | 45.3% (inactive) and 45.4% (inactive) | 35.8% (inactive) and 24.4% (inactive) | 27.6% (inactive) and 55.3% (inactive) | 18% (inactive) and 16.3% (inactive) | 21.2% (inactive) and 10.3% (inactive) | 16.6% (inactive) and 3.42% (active) | 38.7% (inactive) and 30.8% (inactive) | –
CCC1OC(OC)C=CC1=O (centres undefined) | 95.1% (inactive) | 88.8% (inactive) | 98.6% (inactive) | 100% (inactive) | 89.9% (inactive) | 96.5% (inactive) | 122% (inactive) | 99.7% (inactive) | –
Cc1ccc(N=C=C(c2ccccc2)c2ccccc2)cc1 | 85.7% (inactive) | 91.9% (inactive) | 79.9% (inactive) | 35.8% (inactive) | 68.5% (inactive) | 15.9% (inactive) | 101% (inactive) | 95% (inactive) | –
